These compounds were tested on Meloidogyne hapla J2 (assay: proportion of mobile M. hapla J2 relative to DMSO control (fraction of DMSO control); higher = more viable, less nematicidal, active = 0.7 or less). Conditions: 60 µM; 5 days; temperature: 20 °C.
Method in brief: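 About 25 M. hapla J2 were placed in each well of a 96-well plate in distilled water, and compound was pinned in to a final 60 µM with 0.6% v/v DMSO. The sealed plates were shaken at 200 rpm at 20 °C for 5 days, after which 2 µL of 1 M NaOH went into each well. Mobility was then scored under the microscope and divided by the mean value from DMSO-only wells on the same plate. Each plate held eight such DMSO wells, and two biological replicates were averaged.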

Compound | proportion of mobile M. hapla J2
Cc1ccc(OCc2nc(-c3ccccc3)no2)c(Br)c1 | 1.01 (inactive)
CCCCc1ccc(-c2nc(-c3cccnc3)no2)cc1 | 0.977 (inactive)
CCn1c(SCc2nc(-c3ccccc3)no2)nc2ccccc21 | 1.02 (inactive)
CSc1ccccc1-c1nc(-c2cccnc2)no1 | 1.07 (inactive)
Cc1ccc(-c2noc(COc3ccc(Cl)c(C)c3)n2)cc1 | 0.905 (inactive)
CCN(CC)C(=O)CSc1nnc(-c2ccc(Cl)cc2Cl)o1 | 1.03 (inactive)
O=C(CSc1nnc(-c2ccc(Cl)cc2)o1)Nc1ccc(F)cc1 | 0.912 (inactive)
Cc1ccc(-c2noc(COc3ccc(Cl)cc3C)n2)cc1 | 0.996 (inactive)
COc1ccc(NC(=O)CSc2nnc(-c3ccc(Br)cc3)o2)cc1 | 1.02 (inactive)
CCOc1nc(-c2ccc(C)cc2)ccc1-c1noc(CC)n1 | 0.667 (active)
Cc1cc(OCc2nc(-c3ccccc3)no2)ccc1Cl | 0.844 (inactive)
Fc1ccc(-c2nc(-c3ccc(Cl)cc3)no2)cc1 | 0.919 (inactive)
Brc1ccc(CSc2nnc(-c3cccnc3)o2)cc1 | 0.911 (inactive)
O=C(Nc1ccccc1-c1nc(-c2cccnc2)no1)c1cccc(Cl)c1 | 0.837 (inactive)
COc1ccccc1-c1noc(-c2ccccc2C)n1 | 0.962 (inactive)
COc1ccccc1OCc1nc(-c2ccc(Br)cc2)no1 | 1.04 (inactive)
Clc1ccc(OCc2ccccc2)c(-c2nc(-c3cccnc3)no2)c1 | 1.01 (inactive)
Cc1ccc(CSc2nnc(-c3ccncc3)o2)cc1 | 0.951 (inactive)
Cc1ccccc1-c1noc(-c2ccccc2OCC(N)=O)n1 | 0.993 (inactive)
FC(F)(F)c1cccc(-c2noc(-c3cccs3)n2)c1 | 0.893 (inactive)
COc1ccccc1-c1noc(-c2ccccc2)n1 | 1.04 (inactive)

These compounds were tested on Caenorhabditis elegans dauer (daf-2(e1370)) (assay: proportion of mobile C. elegans dauer larvae relative to DMSO control (fraction of DMSO control); higher = more viable, less nematicidal, active = 0.63 or less; extreme values may be limits of the assay). Conditions: 60 µM; 5 days; temperature: 20 °C.
Method in brief: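 Synchronized C. elegans daf-2(e1370) larvae were held at 25 °C for 48 h on MYOB plates with E. coli OP50 to form dauers, and about 20 dauers were added per 96-well well in liquid NGM. Compound was pinned to 60 µM final (0.6% v/v DMSO), and sealed plates were shaken at 200 rpm for 5 days at 20 °C. The proportion of mobile worms was scored under a dissection microscope relative to DMSO controls and averaged over two biological replicates.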

Compound | proportion of mobile C. elegans dauer larvae
Cc1ccc(C(=O)Nc2ccccc2-c2nc(-c3ccncc3)no2)cc1C | 1 (inactive)
COc1ccc(CCC(=O)Nc2ccc(-c3noc(-c4ccccc4C)n3)cc2)cc1 | 1 (inactive)
Fc1ccc(CSc2nnc(-c3ccccn3)o2)cc1 | 1 (inactive)
Clc1ccc(-c2noc(-c3ccncc3)n2)cc1 | 1 (inactive)
Cc1cc(C)cc(OCc2nc(-c3ccccc3Cl)no2)c1 | 1 (inactive)
COc1ccccc1-c1nnc(SCC(=O)OCc2ccccc2)o1 | 1 (inactive)
Cc1cc(Cl)ccc1OCc1nc(-c2ccc(F)cc2)no1 | 1 (inactive)
CCc1cccc(CC)c1NC(=O)CSc1nnc(-c2ccccc2OC)o1 | 1 (inactive)
O=C(CSc1nnc(-c2ccccc2Cl)o1)Nc1nccs1 | 1 (inactive)
N#Cc1ccc(OCc2nc(-c3ccc(Br)o3)no2)cc1 | 1 (inactive)
COc1ccc(-c2noc(CSc3ccc(C)cc3)n2)cc1 | 1 (inactive)
CCOC(=O)c1c(NC(=O)CSc2nnc(-c3ccc(Cl)cc3)o2)sc(C)c1C | 1 (inactive)
Ic1ccc(-c2nc(-c3cccnc3)no2)cc1 | 1 (inactive)
CCOc1ccccc1-c1nnc(SCC(=O)c2ccccc2)o1 | 1 (inactive)
Cc1cc(C)c(NC(=O)CSc2nnc(-c3ccc(Br)cc3)o2)c(C)c1 | 1 (inactive)
COc1ccc(CC(=O)Nc2ccc(-c3noc(COc4cccc(C)c4C)n3)cc2)cc1 | 1 (inactive)
Cc1cc(OCc2nc(-c3cccnc3)no2)ccc1Cl | 1 (inactive)
Cc1ccc(OCc2nc(-c3ccccc3)no2)c(Br)c1 | 1 (inactive)
CCCCc1ccc(-c2nc(-c3cccnc3)no2)cc1 | 1 (inactive)

Compound | proportion of mobile C. elegans dauer larvae
CCn1c(SCc2nc(-c3ccccc3)no2)nc2ccccc21 | 1 (inactive)
CSc1ccccc1-c1nc(-c2cccnc2)no1 | 0.684 (inactive)
Cc1ccc(-c2noc(COc3ccc(Cl)c(C)c3)n2)cc1 | 1 (inactive)
CCN(CC)C(=O)CSc1nnc(-c2ccc(Cl)cc2Cl)o1 | 1 (inactive)
O=C(CSc1nnc(-c2ccc(Cl)cc2)o1)Nc1ccc(F)cc1 | 1 (inactive)
Cc1ccc(-c2noc(COc3ccc(Cl)cc3C)n2)cc1 | 1 (inactive)
COc1ccc(NC(=O)CSc2nnc(-c3ccc(Br)cc3)o2)cc1 | 1 (inactive)
CCOc1nc(-c2ccc(C)cc2)ccc1-c1noc(CC)n1 | 1 (inactive)
Cc1cc(OCc2nc(-c3ccccc3)no2)ccc1Cl | 1 (inactive)
Fc1ccc(-c2nc(-c3ccc(Cl)cc3)no2)cc1 | 1 (inactive)
Brc1ccc(CSc2nnc(-c3cccnc3)o2)cc1 | 1 (inactive)
O=C(Nc1ccccc1-c1nc(-c2cccnc2)no1)c1cccc(Cl)c1 | 1 (inactive)
COc1ccccc1-c1noc(-c2ccccc2C)n1 | 1 (inactive)
COc1ccccc1OCc1nc(-c2ccc(Br)cc2)no1 | 1 (inactive)
Clc1ccc(OCc2ccccc2)c(-c2nc(-c3cccnc3)no2)c1 | 1 (inactive)
Cc1ccc(CSc2nnc(-c3ccncc3)o2)cc1 | 1 (inactive)
Cc1ccccc1-c1noc(-c2ccccc2OCC(N)=O)n1 | 1 (inactive)
FC(F)(F)c1cccc(-c2noc(-c3cccs3)n2)c1 | 1 (inactive)
COc1ccccc1-c1noc(-c2ccccc2)n1 | 1 (inactive)

From the supplement of paper PMC11219838
